The record followed here is PubChem BioAssay (NCI).

This is part of a sample that, as a whole, favours compounds with a hit. Of some 83,000 tested, about 20% had one in any assay.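 Step 1: grow cells in 96-well plates. Step 2: add test compound at a single concentration. Step 3: incubate 48 h. Step 4: record percent growth.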 Values without a mark were called inactive. The source made the active and inactive calls. How the source made its calls: active means growth percent below 10; inactive means the rest.

What all share (test): NCI-60 one-dose screen, 48 h (100 = growth as untreated, 0 = no growth, -100 = all killed)
The test system of one assay is A549/ATCC NSCLC. The following applies: 10 µM unless noted.
A further assay has as its system 786-0 renal. Conditions: 10 µM unless noted.
The next assay relates to DU-145 prostate. The following applies: 10 µM unless noted.
The test system of a further assay is SF-268 CNS. Conditions: 10 µM unless noted.
For a further assay, the system named is SF-539 CNS. Conditions: 10 µM unless noted.
In another assay the test system is HCT-15 colon. Conditions: 10 µM.
For a further assay, the system named is SNB-75 CNS. The following applies: 10 µM unless noted.
The subject of a further assay is SNB-19 CNS. The following applies: 10 µM unless noted.
The subject of another assay is UACC-62 melanoma. Conditions: 10 µM unless noted.
For the next assay, the system named is SN12C renal. Conditions: 10 µM unless noted.
In the next assay the test system is TK-10 renal. Conditions: 10 µM unless noted.
The next assay deals with ACHN renal. Conditions: 10 µM unless noted.
Another assay concerns HL-60(TB) leukemia. Conditions: 10 µM unless noted.
The next assay relates to OVCAR-8 ovarian. The following applies: 10 µM unless noted.
The next assay has as its system OVCAR-5 ovarian. The following applies: 10 µM unless noted.
In a further assay the test system is OVCAR-3 ovarian. The following applies: 10 µM unless noted.
The subject of the next assay is NCI/ADR-RES ovarian. The following applies: 10 µM unless noted.
The test system of another assay is T-47D breast. Conditions: 10 µM unless noted.
A further assay concerns MDA-MB-435 melanoma. The following applies: 10 µM unless noted.
The next assay relates to MCF7 breast. Conditions: 10 µM unless noted.

For the molecule `COc1ccc(CN2CCN(Cc3ccccc3)CC2)c(O)c1`, the growth is 97.4% in the assay on A549/ATCC NSCLC; 95% in the assay with 786-0 renal; 97.4% in the assay on DU-145 prostate; 100% with SF-268 CNS; 117% in the assay with SF-539 CNS; 99.2% in the assay on HCT-15 colon. Moreover, the growth with SNB-75 CNS is 89.8%; with SNB-19 CNS, 104%; in the assay on UACC-62 melanoma, 96.2%; with SN12C renal, 91.2%; with TK-10 renal it was 100%; with ACHN renal, 87.5%. The growth with HL-60(TB) leukemia was 91.9%; with OVCAR-8 ovarian it was 98.2%; in the assay with OVCAR-5 ovarian, 101%; with OVCAR-3 ovarian, 81.1%; in the assay on NCI/ADR-RES ovarian, 83.4%; with T-47D breast it was 84.7%. Further, the growth is 103% with MDA-MB-435 melanoma and 99.7% in the assay on MCF7 breast.

As to `C/C(=N/OC(=O)N(C)C)c1cc(Cl)ccc1Cl`, the growth is 101% in the assay with A549/ATCC NSCLC; 97.8% in the assay on 786-0 renal; 105% in the assay with DU-145 prostate; 99.4% with SF-268 CNS; 103% in the assay with SF-539 CNS; 100% in the assay on HCT-15 colon. For the same molecule, the growth with SNB-75 CNS was 82.1%; with SNB-19 CNS, 101%; with UACC-62 melanoma, 108%; with SN12C renal, 103%; in the assay with TK-10 renal, 97.7%; with ACHN renal, 100%. The growth is 95.1% with HL-60(TB) leukemia; 103% in the assay on OVCAR-8 ovarian; 104% in the assay on OVCAR-5 ovarian; 105% in the assay on OVCAR-3 ovarian; 99.4% in the assay with NCI/ADR-RES ovarian; 96.7% with T-47D breast. In addition, the results for the growth in the assay with MDA-MB-435 melanoma and in the assay on MCF7 breast were 99.2% and 97.8%, respectively.

As for `COc1ccc(NP2(=O)OCC(C)(N)CO2)cc1` (stereo not drawn), the growth in the assay on A549/ATCC NSCLC is 93.6%; with 786-0 renal, 101%; in the assay on DU-145 prostate, 102%; with SF-268 CNS, 96.2%; in the assay with SF-539 CNS, 100%; in the assay on HCT-15 colon, 89.3%. Besides, the growth in the assay on SNB-75 CNS was 95.7%; with SNB-19 CNS it was 105%; with UACC-62 melanoma, 99.9%; with SN12C renal, 105%; with TK-10 renal, 93.2%; in the assay with ACHN renal it was 96.6%. In addition, the growth with HL-60(TB) leukemia is 95%; with OVCAR-8 ovarian, 101%; in the assay with OVCAR-5 ovarian, 102%; in the assay on OVCAR-3 ovarian it was 107%; in the assay on NCI/ADR-RES ovarian, 98.2%; with T-47D breast, 78.5%. Also, the results for the growth with MDA-MB-435 melanoma and with MCF7 breast were 108% and 99.6%, respectively.

With `CCC(C)(C)O`, the growth with A549/ATCC NSCLC is 108%; in the assay with 786-0 renal, 114%; in the assay with DU-145 prostate, 115%; with SF-268 CNS it was 99.1%; with SF-539 CNS, 108%; in the assay with HCT-15 colon, 99.9%. Further, the growth in the assay with SNB-75 CNS was 92.1%; in the assay on SNB-19 CNS it was 104%; in the assay on UACC-62 melanoma, 98.5%; in the assay on SN12C renal, 98.8%; in the assay with TK-10 renal it was 107%; in the assay on ACHN renal, 103%. The growth is 86.4% with HL-60(TB) leukemia; 108% in the assay with OVCAR-8 ovarian; 90.1% in the assay with OVCAR-5 ovarian; 111% with OVCAR-3 ovarian; 110% with NCI/ADR-RES ovarian; 107% in the assay on T-47D breast. The growth with MDA-MB-435 melanoma was 92.3%; in the assay with MCF7 breast it was 97.6%.

Consider `CC(C)OC(=S)[S-].[Au+].c1ccc([PH+](c2ccccc2)c2ccccc2)cc1`, for which the growth with A549/ATCC NSCLC was 84.5%; in the assay on 786-0 renal, 2.78% (active); in the assay on DU-145 prostate, 50%; in the assay with SF-268 CNS, 18.2%; in the assay on SF-539 CNS, 7.83% (active); in the assay with HCT-15 colon it was -14.2% (active). Moreover, the growth in the assay with SNB-75 CNS is 18.5%; in the assay on SNB-19 CNS, 25.1%; with UACC-62 melanoma it was 0.794% (active); with SN12C renal, 16.7%; with TK-10 renal, -3.22% (active); in the assay with ACHN renal, 0.723% (active). Besides, the growth is 1.15% (active) in the assay on HL-60(TB) leukemia; 27.2% with OVCAR-8 ovarian; 73.9% in the assay with OVCAR-5 ovarian; -43% (active) in the assay on OVCAR-3 ovarian; 67.6% with NCI/ADR-RES ovarian; 30.3% in the assay with MDA-MB-435 melanoma. In addition, the growth in the assay with MCF7 breast is 2.73% (active).

Turning to `COc1c(O)c2c3c(c1OC)-c1ccccc1CC3N(C)CC2` (stereo not drawn), the growth in the assay on A549/ATCC NSCLC was 103%; with 786-0 renal it was 100%; in the assay on DU-145 prostate, 116%; with SF-268 CNS it was 101%; in the assay with SF-539 CNS, 107%; with HCT-15 colon it was 105%. The growth is 82.4% with SNB-75 CNS; 102% in the assay on SNB-19 CNS; 94.9% with UACC-62 melanoma; 99.9% with SN12C renal; 102% in the assay with TK-10 renal; 105% in the assay with ACHN renal. Besides, the growth in the assay on HL-60(TB) leukemia was 112%; in the assay on OVCAR-8 ovarian, 110%; with OVCAR-5 ovarian, 109%; in the assay with OVCAR-3 ovarian it was 109%; with NCI/ADR-RES ovarian, 99.7%; in the assay with T-47D breast, 100%. In addition, the growth with MDA-MB-435 melanoma is 104%; in the assay with MCF7 breast it was 100%.

`COc1cc(NCCCCCN=C(N)N)c2ncccc2c1`: the growth was 90.7% with A549/ATCC NSCLC; 86.3% in the assay on 786-0 renal; 103% in the assay on DU-145 prostate; 3.28% (active) with SF-268 CNS; 23.8% in the assay on SF-539 CNS; 99.2% with HCT-15 colon. In addition, the growth in the assay on SNB-75 CNS is 47%; in the assay on SNB-19 CNS, 37.5%; in the assay on UACC-62 melanoma it was 89.3%; with SN12C renal it was 7.58% (active); in the assay with ACHN renal, 105%; in the assay on HL-60(TB) leukemia, 18.2%. Further, the growth with OVCAR-8 ovarian is 32.6%; in the assay with OVCAR-5 ovarian, 97.3%; with OVCAR-3 ovarian, 0.151% (active); in the assay on NCI/ADR-RES ovarian, 104%; with T-47D breast, 11.8%; in the assay with MDA-MB-435 melanoma, 104%. In the assay with MCF7 breast, the growth was -51.1% (active).

Turning to `O=C(N/N=C/c1ccc([N+](=O)[O-])o1)c1cc([N+](=O)[O-])cc([N+](=O)[O-])c1O`, the growth in the assay on A549/ATCC NSCLC is 102%; in the assay with 786-0 renal, 106%; in the assay with DU-145 prostate, 111%; in the assay with SF-268 CNS, 101%; with SF-539 CNS, 112%; in the assay with HCT-15 colon, 93.3%. Moreover, the growth was 83% in the assay on SNB-75 CNS; 100% with SNB-19 CNS; 88.9% in the assay on UACC-62 melanoma; 96.1% with SN12C renal; 121% in the assay with TK-10 renal; 90.6% in the assay with ACHN renal. The growth with HL-60(TB) leukemia is 93.5%; with OVCAR-8 ovarian, 89.8%; with OVCAR-5 ovarian, 114%; in the assay on OVCAR-3 ovarian, 113%; in the assay on NCI/ADR-RES ovarian, 89.1%; with T-47D breast it was 93.5%. Besides, the growth in the assay on MDA-MB-435 melanoma is 98.3%; in the assay on MCF7 breast, 84.6%.
